Several values for one entry are separate records, joined by “and”; a condition that tells them apart may be missing. Equal values may be shown once. Among all 5,500 compounds or so, about 2,000 (36%) were called active. Not shown: some 18% with an inconclusive outcome. Rule as the data show it: active = normalized growth mostly below about 0.91 (no sharp cut-off); inconclusive = no clear call, values can overlap the other calls; inactive = mostly above about 0.92. Some of the results follow.
Assay: chemical genetic growth profiling, strain panel (AID 1159580);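 also: tested at 20 µM; growth read once vehicle control cultures reached saturation at 30 °C; 1 = growth at the plate median or of vehicle wells; lower values mean less growth of the strain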
Conditions: growth OD
[1] = S. cerevisiae deletion strains, locus YAL013W, strain DEP1, hits give low values
[2] = S. cerevisiae deletion strains, locus YBR229C, strain ROT2, hits give low values
[3] = S. cerevisiae deletion strains, locus YDL101C, strain DUN1, hits give low values
[4] = S. cerevisiae deletion strains, locus YDR150W, strain NUM1, hits give low values
[5] = S. cerevisiae deletion strains, locus YEL061C, strain CIN8, hits give low values
[6] = S. cerevisiae deletion strains, locus YGR078C, strain PAC10, hits give low values
[7] = S. cerevisiae deletion strains, locus YGR229C, strain SMI1, hits give low values
[8] = S. cerevisiae deletion strains, locus YHR030C, strain SLT2, hits give low values
[9] = S. cerevisiae deletion strains, locus YHR087W, strain rtc3, hits give low values
[10] = S. cerevisiae deletion strains, locus YJL187C, strain SWE1, hits give low values
[11] = S. cerevisiae deletion strains, locus YJR043C, strain POL32, hits give low values
[12] = S. cerevisiae deletion strains, locus YJR075W, strain HOC1, hits give low values
[13] = S. cerevisiae deletion strains, locus YLR039C, strain RIC1, hits give low values
[14] = S. cerevisiae deletion strains, locus YLR058C, strain SHM2 (second series), hits give low values
[15] = S. cerevisiae deletion strains, locus YLR085C, strain ARP6, hits give low values
[16] = S. cerevisiae deletion strains, locus YLR262C, strain YPT6, hits give low values
[17] = S. cerevisiae deletion strains, locus YML094W, strain GIM5, hits give low values
[18] = S. cerevisiae deletion strains, locus YMR219W, strain ESC1, hits give low values
[19] = S. cerevisiae deletion strains, locus YMR263W, strain SAP30, hits give low values
[20] = S. cerevisiae deletion strains, locus YNL153C, strain GIM3, hits give low values
[21] = S. cerevisiae deletion strains, locus YNL298W, strain CLA4 (second series), hits give low values
[22] = S. cerevisiae deletion strains, locus YNL322C, strain KRE1, hits give low values
[23] = S. cerevisiae deletion strains, locus YNR030W, strain Alg12, hits give low values
[24] = S. cerevisiae deletion strains, locus YOL006C, strain TOP1, hits give low values
[25] = S. cerevisiae deletion strains, locus YPL055C, strain LGE1, hits give low values
[26] = S. cerevisiae deletion strains, locus YPL241C, strain CIN2, hits give low values
[27] = S. cerevisiae deletion strains, locus YPR135W, strain CTF4, hits give low values
[28] = S. cerevisiae deletion strains, locus YGR052W, strain FMP48, hits give low values
[29] = S. cerevisiae deletion strains, locus YHR079C, strain IRE1, hits give low values
[30] = S. cerevisiae deletion strains, locus YHR082C, strain KSP1, hits give low values
[31] = S. cerevisiae deletion strains, locus YJL095W, strain BCK1, hits give low values
[32] = S. cerevisiae deletion strains, locus YJR066W, strain TOR1, hits give low values
[33] = S. cerevisiae deletion strains, locus YKL203C, strain TOR2, hits give low values
[34] = S. cerevisiae deletion strains, locus YLR113W, strain HOG1, hits give low values
[35] = S. cerevisiae deletion strains, locus YNL183C, strain NPR1, hits give low values
[36] = S. cerevisiae deletion strains, locus YNL207W, strain RIO2, hits give low values
[37] = S. cerevisiae deletion strains, locus YOR119C, strain RIO1, hits give low values
[38] = S. cerevisiae deletion strains, locus YOR231W, strain MKK1, hits give low values
[39] = S. cerevisiae deletion strains, locus YPL256C, strain CLN2, hits give low values

Measured: normalized growth

Cc1cc(NS(=O)(=O)c2ccc(NS(=O)(=O)c3ccc(Cl)cc3)cc2)no1
inactive: [1] 1.03 | [2] 1.02 | [3] 1 | [4] 0.956 | [5] 1.01 | [6] 1 | [7] 1.01 | [8] 1.07 | [9] 0.999 | [10] 1.01 | [11] 1.04 | [12] 1.02 | [13] 1.02 | [14] 1 | [15] 0.983 | [16] 1.07 | [17] 0.988 | [18] 1.01 | [19] 0.956 | [20] 1.02 | [21] 1.03 | [22] 1.01 | [23] 1.02 | [24] 1.06 | [25] 0.902 | [26] 0.995 | [27] 1.08

Cc1ccc(S(=O)(=O)Nc2ccc(C)c([N+](=O)[O-])c2)cc1
inactive: [1] 0.995 | [2] 0.988 | [3] 0.95 | S. cerevisiae deletion strains, locus YDL134C, strain PPH21, hits give low values 0.994 | [4] 0.958 | [5] 1.03 | [6] 0.986 | [7] 1 | [8] 0.989 | [9] 1.02 | [10] 1.01 | [11] 0.976 | [12] 0.971 | S. cerevisiae deletion strains, locus YKL190W, strain CNB1, hits give low values 0.988 | [13] 1.02 | [14] 1 | [15] 0.991 | [16] 1.01 | [17] 1.01 | [18] 0.993 | [19] 0.999 | [20] 0.979 | [21] 0.963 | [22] 0.983 | [23] 0.961 | [24] 1.02 | [25] 1.01 | [26] 0.952 | [27] 0.898 | S. cerevisiae strains, strain wild type, hits give low values 0.981

O=S(=O)(Nc1ccc(Oc2ccc(OC(F)(F)F)cc2)cc1)c1cccc(Cl)c1
inactive: S. cerevisiae deletion strains, locus YAR019C, strain CDC15, hits give low values 0.982 | S. cerevisiae deletion strains, locus YBL105C, strain PKC1, hits give low values 0.973 | S. cerevisiae deletion strains, locus YBR135W, strain CKS1, hits give low values 0.978 | S. cerevisiae deletion strains, locus YBR136W, strain MEC1, hits give low values 0.982 | S. cerevisiae deletion strains, locus YBR160W, strain CDC28, hits give low values 0.981 | S. cerevisiae deletion strains, locus YDL017W, strain CDC7, hits give low values 0.982 | S. cerevisiae deletion strains, locus YDL028C, strain MPS1, hits give low values 0.982 | [3] 0.991 | S. cerevisiae deletion strains, locus YDL108W, strain KIN28, hits give low values 0.976 | S. cerevisiae deletion strains, locus YDL132W, strain cdc53, hits give low values 0.988 | S. cerevisiae deletion strains, locus YDL214C, strain PRR2, hits give low values 0.932 | S. cerevisiae deletion strains, locus YDR052C, strain DBF4, hits give low values 0.98 | S. cerevisiae deletion strains, locus YDR054C, strain cdc34, hits give low values 0.988 | S. cerevisiae deletion strains, locus YDR226W, strain ADK1, hits give low values 0.984 | S. cerevisiae deletion strains, locus YDR477W, strain SNF1, hits give low values 0.964 | S. cerevisiae deletion strains, locus YER123W, strain YCK3, hits give low values 0.933 | S. cerevisiae deletion strains, locus YER133W, strain GLC7, hits give low values 0.933 | S. cerevisiae deletion strains, locus YFL009W, strain cdc4, hits give low values 0.979 | S. cerevisiae deletion strains, locus YFL029C, strain CAK1, hits give low values 0.985 | S. cerevisiae deletion strains, locus YFR003C, strain YPI1, hits give low values 0.977 | S. cerevisiae deletion strains, locus YFR019W, strain FAB1, hits give low values 0.891 | S. cerevisiae deletion strains, locus YFR028C, strain CDC14, hits give low values 0.985 | S. cerevisiae deletion strains, locus YGR040W, strain KSS1, hits give low values 0.949 | [28] 0.958 | S. cerevisiae deletion strains, locus YGR092W, strain DBF2, hits give low values 0.937 | [29] 0.837 | [30] 0.978 | S. cerevisiae deletion strains, locus YHR205W, strain SCH9, hits give low values 0.955 | S. cerevisiae deletion strains, locus YIL147C, strain SLN1, hits give low values 0.982 | [31] 0.948 | S. cerevisiae deletion strains, locus YJL128C, strain PBS2, hits give low values 0.936 | S. cerevisiae deletion strains, locus YJL157C, strain FAR1, hits give low values 0.946 | S. cerevisiae deletion strains, locus YJR016C, strain ILV3, hits give low values 0.991 | S. cerevisiae deletion strains, locus YJR066W, strain TOR1 (second series), hits give low values 0.92 | [32] 0.975 | S. cerevisiae deletion strains, locus YKL048C, strain ELM1, hits give low values 0.945 | S. cerevisiae deletion strains, locus YKL067W, strain YNK1, hits give low values 0.934 | S. cerevisiae deletion strains, locus YKL101W, strain HSL1, hits give low values 0.916 | S. cerevisiae deletion strains, locus YKL193C, strain SDS22, hits give low values 0.984 | [33] 0.995 | S. cerevisiae deletion strains, locus YLR133W, strain CKI1, hits give low values 0.941 | S. cerevisiae deletion strains, locus YLR403W, strain SFP1, hits give low values 0.954 | S. cerevisiae deletion strains, locus YML070W, strain DAK1, hits give low values 0.923 | S. cerevisiae deletion strains, locus YMR001C, strain CDC5, hits give low values 0.984 | S. cerevisiae deletion strains, locus YMR205C, strain PFK2 (second series), hits give low values 0.954 | S. cerevisiae deletion strains, locus YMR277W, strain FCP1, hits give low values 0.983 | S. cerevisiae deletion strains, locus YNL006W, strain LST8, hits give low values 0.98 | S. cerevisiae deletion strains, locus YNL020C, strain ARK1, hits give low values 0.919 | S. cerevisiae deletion strains, locus YNL161W, strain CBK1, hits give low values 0.977 | [35] 0.991 | [36] 0.989 | S. cerevisiae deletion strains, locus YNL222W, strain SSU72, hits give low values 0.979 | S. cerevisiae deletion strains, locus YNL307C, strain MCK1 (second series), hits give low values 0.897 | S. cerevisiae deletion strains, locus YOL078W, strain AVO1, hits give low values 0.991 | S. cerevisiae deletion strains, locus YOL136C, strain PFK27, hits give low values 0.92 | S. cerevisiae deletion strains, locus YOR061W, strain CKA2, hits give low values 0.917 | [37] 1.03 | [38] 0.887 | S. cerevisiae deletion strains, locus YOR329C, strain SCD5, hits give low values 0.974 | S. cerevisiae deletion strains, locus YPL031C, strain PHO85, hits give low values 0.95 | S. cerevisiae deletion strains, locus YPL153C, strain RAD53, hits give low values 0.982 | S. cerevisiae deletion strains, locus YPL204W, strain HRR25, hits give low values 0.941 | S. cerevisiae deletion strains, locus YPL209C, strain IPL1, hits give low values 0.977 | S. cerevisiae deletion strains, locus YPR025C, strain CCL1, hits give low values 0.977 | S. cerevisiae deletion strains, locus YPR106W, strain ISR1, hits give low values 0.988 | S. cerevisiae deletion strains, locus YPR111W, strain DBF20, hits give low values 0.969 | S. cerevisiae deletion strains, strain NNK1, hits give low values 0.989 | S. cerevisiae deletion strains, strain TSCII, hits give low values 0.983
active: [8] 0.562 | [34] 0.695 | [39] 0.75

O=S(=O)(Nc1ccc(Oc2ccc(Cl)cc2)cc1)c1ccccc1
inactive: [3] 0.911 | [12] 0.899 | [14] 0.998 | [22] 1.04
active: [1] 0.219 | [2] 0.923 | S. cerevisiae deletion strains, locus YCL061C, strain MRC1, hits give low values 0.851 | [4] 0.518 | [5] 0.51 | [28] 0.122 | [6] 0.901 | [8] 0.114 and 0.113 | [29] 0.199 | [30] 0.137 | [9] 0.866 | [31] 0.108 | [11] 0.843 | [32] 0.206 | [33] 0.274 | [13] 0.293 | [15] 0.247 | [34] 0.166 | [16] 0.117 | [17] 0.483 | [18] 0.925 | [20] 0.879 | [35] 0.154 | [36] 0.248 | [21] 0.321 | [23] 0.191 | [37] 0.226 | [38] 0.159 | [25] 0.106 | [26] 0.341 | [39] 0.239 | [27] 0.309

CCn1c(=O)c2[nH]c(-c3ccccc3)nc2n(CC)c1=O
inactive: S. cerevisiae deletion strains, locus YAL040C, strain CLN3, hits give low values 1 | S. cerevisiae deletion strains, locus YCL061C, strain MRC1 (second series), hits give low values 0.997 | S. cerevisiae deletion strains, locus YDR363W, strain ESC2, hits give low values 1.01 | S. cerevisiae deletion strains, locus YER002W, strain NOP16, hits give low values 1.04 | S. cerevisiae deletion strains, locus YMR307W, strain GAS1, hits give low values 0.992 | S. cerevisiae deletion strains, locus YNL175C, strain NOP13, hits give low values 1.01 | S. cerevisiae deletion strains, locus YNL197C, strain WHI3, hits give low values 1.01 | S. cerevisiae deletion strains, locus YNL224C, strain SQS1, hits give low values 1 | S. cerevisiae deletion strains, locus YOR083W, strain WHI5 (second series), hits give low values 1.01 | [25] 1 | [26] 1.01
